High-throughput results from PubChem BioAssay.
In the library only some 7.5% were active in any assay of this set; here they are far more common.
ELG1 DNA repair = ELG1-dependent DNA repair inhibition; HEK293T ELG1-luciferase reporter, luminescence, 16 h; DNA damage induced by 5-fluorouridine; Potency, µM (doses to about 46.1 µM), without a hit: at the highest dose activity change, negative = inhibition, hits mostly inhibitors; actives 2.3% (n = 330,000); AID 504467; also: potency is read from the fitted curve at half-maximal effect; nearly all actives have a fitted effect of over 55% in size
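Step one: seed 2,000 cells per well. Step two: pin-transfer compound or DMSO alongside 5-fluorouridine. Step three: incubate 16 hr, 37 °C, 5% CO2. Step four: add ONE-Glo, wait 30 min, read luminescence.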
TSHR antag = antagonists of human thyroid stimulating hormone receptor; P16473; TSHR-expressing cells, TSH-stimulated cAMP HTRF, 2 h; hits give low values; actives 0.2% (n = 330,000); activity change, negative = inhibition, % at 11.5 µM; AID 504810;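 active = activity change below a set negative limit, meaning inhibition stronger than a set level, cut at about -70% in these data; inconclusive = activity change between two set negative limits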
Target sequence (P16473 whole entry, looked up): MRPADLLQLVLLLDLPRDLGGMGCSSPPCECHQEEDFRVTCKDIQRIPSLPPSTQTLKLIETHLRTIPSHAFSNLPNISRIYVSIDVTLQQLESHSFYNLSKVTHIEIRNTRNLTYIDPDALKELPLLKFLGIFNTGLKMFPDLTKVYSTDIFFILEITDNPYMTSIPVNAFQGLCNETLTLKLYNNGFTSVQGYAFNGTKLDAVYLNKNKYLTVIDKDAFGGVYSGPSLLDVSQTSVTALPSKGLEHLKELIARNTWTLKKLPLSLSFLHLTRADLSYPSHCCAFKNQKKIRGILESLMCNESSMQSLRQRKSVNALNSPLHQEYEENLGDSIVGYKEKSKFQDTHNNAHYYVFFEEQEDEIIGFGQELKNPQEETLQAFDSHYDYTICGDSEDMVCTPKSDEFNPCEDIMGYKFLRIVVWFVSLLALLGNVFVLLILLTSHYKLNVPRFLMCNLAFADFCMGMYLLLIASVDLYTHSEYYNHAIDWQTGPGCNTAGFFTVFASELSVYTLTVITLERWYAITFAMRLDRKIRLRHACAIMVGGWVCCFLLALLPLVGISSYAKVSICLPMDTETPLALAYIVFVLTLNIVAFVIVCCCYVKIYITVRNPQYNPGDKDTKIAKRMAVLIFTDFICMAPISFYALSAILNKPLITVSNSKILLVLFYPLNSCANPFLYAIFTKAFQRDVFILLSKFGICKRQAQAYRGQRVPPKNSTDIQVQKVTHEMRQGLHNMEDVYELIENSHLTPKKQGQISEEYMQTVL
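Inhibition of cAMP made by TSHR-expressing cells under TSH stimulation (4nM final, EC80; 2 h, 37 deg C) is quantified with a one-step lysis HTRF kit, anti-cAMP cryptate versus cAMP-d2.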
B2AR arrestin = beta2AR (human) beta-arrestin recruitment activity | P07550 | beta-arrestin recruitment to beta2AR, cell-based reporter | Potency, µM (titrated, usually from 46.1 µM), without a hit: at the top dose activation, most hits filed as activators | actives 0.02% (n = 330,000) | AID 492947;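 also: potency is read from the fitted curve at half-maximal effect; 0% = DMSO controls and full agonism = EC100 isoproterenol or metaproterenol; nearly all actives have a fitted effect of over 65% in size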
VP16 counter = counter-screen for ROR gamma inhibitors: Gal4-VP16 reporter; Drosophila S2 Gal4-VP16 UAS-luciferase, luminescence, 20 h; Potency, µM (series often up to 53.6 µM), for inactives: at the highest dose activity, negative = inhibition, hits mostly inhibitors; actives 3.5% (n = 310,000);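 also: Gal4-VP16 expression switched on by copper sulfate through the metallothionein promoter; potency is read from the fitted curve at half-maximal effect; nearly all actives have a fitted effect of over 50% in size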
RORg inh = ROR gamma (mouse) transcription inhibition; P51450; Drosophila S2 Gal4-RORgamma UAS-luciferase reporter, 20 h; Potency, µM (series often up to 53.6 µM), inactives show at the top dose activity change, negative = inhibition, usual class: inhibitors; actives 5.4% (n = 310,000); also: potency is read from the fitted curve at half-maximal effect; nearly all actives have a fitted effect of over 60% in size
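Stably transfected Drosophila Schneider cells are the test system, with ROR gamma fused to Gal4 and luciferase under UAS control; luminescence is read after 20 hr of 700 uM copper sulfate induction at ambient temperature.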
Numbers without * were called inactive; ? = inconclusive; nt = no result given; [ ] = dose if it differs, or a comment. Unless noted, calls follow the shape of the dose curve; as a rule, active = well fitted curve in the direction sought with a large enough effect; inconclusive = small, poorly fitted or top-dose-only effect, or another doubt; inactive = no such curve, though single readings can be large; an effect the other way counts as inactive or inconclusive. Unless noted, % is scaled to controls: 0 for no effect and ±100 for the full control effect.

SMILES	ELG1 DNA repair	TSHR antag	B2AR arrestin	VP16 counter	RORg inh
COc1ccccc1NC(=S)NCCc1ccc(Cl)cc1	3%	15	0%	7.1µM*	1.8µM*
CCOC(=O)C1=C(C)NC(=S)NC1c1ccc(C)s1 (centres undefined)	18%	-1	0%	?	8.9µM*
O=C1C=C[C@@H](O)[C@H]2[C@@H]3C(=O)N(Cc4ccccc4)C(=O)[C@@H]3CC[C@H]12	nt	nt	nt	-3%[10 µM]	2%[10 µM]
Cc1ccc(Nc2c(-c3ccccn3)nc3cccc(C)n23)cc1	?	-9	?	?	4.5µM*
COc1ccc(C(=O)CSc2nnc(CCc3ccccc3)n2-c2ccccc2)cc1	-13%	22	0%	?	16µM*
Nc1cc(N)nc(SCC(=O)Nc2ccccc2N2CCOCC2)n1	8%	5	-1%	-1%	-9%
CC(Sc1nnc(-c2cccnc2)o1)C(=O)NC1CCCCC1 (centres undefined)	-1%	-9	0%	nt	nt
Cc1nc2ccc(N=NC3=C(O)CC(C)(C)CC3=O)cc2s1	?	-1	0%	-30%	-35%
COC(=O)c1cc(OC)c(OC)cc1NC(=S)Nc1cc(Cl)ccc1OC	2%	-14	-1%	1.4µM*	1.3µM*
O=C(Nc1ccc(-c2nc3ccccc3[nH]2)cc1)C1CCCO1 (centres undefined)	?	7	0%	7.1µM*	1%
CN(CC(=O)Nc1ccccc1Cl)C(=O)c1ccc(-c2cccc(C(F)(F)F)c2)o1	13%	17	0%	nt	nt
Cc1ccc(NC(=O)CCNS(=O)(=O)c2ccc3c(c2)CCC(=O)N3)cc1	11%	2	0%	0%	2%
Cc1ccc(/C=N/NC(=O)c2nnn(-c3nonc3N)c2CSc2ccccc2)o1	-4%	-15	0%	11µM*	7.1µM*
COc1ccccc1CNc1cc(-c2c(C)noc2C)ncn1	nt	nt	nt	10%	11%
COc1ccc(Cl)cc1S(=O)(=O)Nc1ccc(Cl)cn1	15%	1	0%	3%	3%
CCc1ccc(NC(=O)NCc2ccccn2)cc1	?	9	0%	8%	-30%
O=C1CC(Sc2nnc(-c3ccccc3)o2)C(=O)N1c1ccccc1 (centres undefined)	?	4	0%	4µM*	1.3µM*
COc1cc2[nH]c3c(N4CCN(c5ccccn5)CC4)ncnc3c2cc1OC	?	-27	0%	18µM*	?
Cc1ccc(-c2n[nH]c(=S)n2C)cc1Cl	0%	-3	3%	3.5µM*	0.56µM*
CCCOc1ccc(CCc2n[nH]c(=S)n2-c2ccccc2)cc1	-20%	6	-1%	-18%[10 µM]	2.8µM*
O=C(Cc1ccccc1)N/N=C/c1ccccc1OCc1ccc(Cl)cc1	?	-13	-1%	-10%	-1%
CCCN1C2CCCC1CC(NC(=O)c1ccc(C(C)(C)C)cc1)C2 (centres undefined)	16%	37	0%	8%	22%
CC1CCN(c2nc3c(c(=O)n(C)c(=O)n3C)n2CCSc2nc3ccccc3s2)CC1	23µM*	-21	0%	2%	-42%
CC1CCC(C(=O)O)NC1c1cccc(N2CCCC2=O)c1 (centres undefined)	nt	nt	nt	2%[10 µM]	6%[10 µM]
COC(=O)[C@@H]1C=C[C@H](C)[C@H](CCOc2ccccc2)O1	nt	nt	nt	-1%	-19%
SMILES	ELG1 DNA repair	TSHR antag	B2AR arrestin	VP16 counter	RORg inh
O=C(NC(=S)Nc1ccc(S(=O)(=O)N2CCCCCC2)cc1)c1cccs1	13%	-23	-1%	6.3µM*	2.8µM*
NS(=O)(=O)c1ccc(NC(=O)COC(=O)COc2ccc(Cl)cc2)cc1	-1%	7	-1%	0%	-13%
CCOC(=O)c1sc(NC(=O)CCN2CCCCCC2)c(C(=O)OCC)c1C	11%	-30	4%	?	11µM*
COc1ccc(-c2nc(-c3ccccc3)c(NC(C)(C)C)o2)cc1	nt	nt	nt	0%	4%
Brc1cccc(-c2nnco2)c1	-3%	8	0%	?	20µM*
COc1ccc(-c2nc(SC(CC(=O)NCCN3CCOCC3)c3cccs3)n[nH]2)cc1 (centres undefined)	7%	2	-1%	-5%	26%
O=C1N/C(=N\N=C\c2cccs2)SC1Cc1ccc(Cl)c(Cl)c1 (centres undefined)	-12%	-3	0%	0.71µM*	0.45µM*
COCCn1c(=S)[nH]c2cc(C(=O)N3CCN(Cc4ccc5c(c4)OCO5)CC3)ccc2c1=O	5.2µM*	-7	0%	0%	13%
NC(N)=N/N=C/c1ccc(OCc2ccc(Cl)cc2)cc1	?	6	0%	7.1µM*	?
NNC(=O)c1cc(Cl)ccc1Cl	-14%	-4	0%	-87%	11µM*
Cc1ccc(/C=N/NC(=O)c2ccc(-c3ccccc3)cc2)o1	2%	0	0%	?	13µM*
N#CC(c1ccc(Cl)cc1)c1nc2ccccc2nc1C(F)(F)F (centres undefined)	4%	-25	0%	10µM*	?
Cc1ccc2nc(N/C(N)=N/S(=O)(=O)c3ccc([N+](=O)[O-])cc3)nc(C)c2c1	?	8	0%	-4%	6%[10 µM]
Cc1ccc(/C=C2\SC(=S)N(CCCC(=O)Nc3ccccn3)C2=O)cc1	?	-8	0%	1.6µM*	0.45µM*
O=C(NC1CCCCCC1)C(=O)NC1CC1	19%	-2	0%	-8%	-5%
O=C(CN1CCOCC1)Nc1nc(-c2ccc3c(c2)CCN3S(=O)(=O)c2ccccc2)cs1	?	-22	0%	?	-31%
CC(C)CCOC(=O)/C=C/c1ccccc1	nt	nt	nt	-5%	20%
COC(=O)c1cc(S(=O)(=O)Nc2cccc(C)c2C)cn1C	-7%	1	-1%	1%	42%
O=C(/C=C/c1ccco1)NC(=S)Nc1ccc(Cl)cn1	?	-4	-1%	?	8.9µM*
CCc1nc2ccc(C(=O)Nc3cccc(C(C)=O)c3)cc2nc1CC	18µM*	1	-1%	-17%	?
Cc1ccc(-c2nnc(SCC(=O)NC3CCCC3)n2C)cc1	-5%	-94*	0%	-14%	18%
Cc1cc(C)c2nc(C)cc(N/N=C/c3ccc(O)cc3)c2c1	-14%	-2	0%	4.5µM*	?
COc1ccc(-n2c(=S)[nH]c3cc(C(=O)NCc4ccco4)ccc3c2=O)c(OC)c1	0%	-25	0%	-10%	?
CCOC(=O)c1ccc(NC(=S)NCCc2ccccc2F)cc1	-2%	-15	-1%	?	3.5µM*
